Results filed as inconclusive are left out. The source made the active and inactive calls. Calls follow the shape of the dose curve; as a rule, active = well fitted cell-killing curve with a large enough effect in the repeat runs; inconclusive = weak or mixed curves, or effect the other way; inactive = no such curve, though single readings can be large or run the other way.
Assay: qHTS assay to identify small molecule antagonists of the sonic hedgehog signaling (Shh) pathway - cell viability counter screen (AID 1259367); also: nearly all actives have a fitted effect of over 55% in size
Settings: NIH/3T3 Gli1-Luc viability, CellTiter-Fluor, 24 h; series mostly up to 92.4 µM; viability change, negative = cytotoxic: at the top concentration
From the text: National Center for Advancing Translational Sciences [NCATS]
NIH Chemical Genomics Center [NCGC]
U.S. Environmental Protection Agency [EPA]
National Institutes of Environmental Health Sciences [NIEHS]
National Toxicology Program [NTP]
U.S. Food and Drug Administration [FDA]
The sonic hedgehog (Shh) pathway is essential for normal embryonic development. Dysregulation of the Shh pathway can cause severe developmental defects in organs. Therefore chemicals that interfere with the pathway are potential developmental toxicants. A cell line designated 3T3Gli1-Luc (DMB/OARSA/CFSAN/FDA, Laurel, MD), a NIH/3T3 derived clone containing stably integrated Gli1-Luc reporter is used to detect chemical interference of the Shh pathway, by changes in the expression of the firefly Luc gene under the control of the Gli1 transcriptional response element. This cell line was used to screen Tox21 libraries for identifying and prioritizing the potential developmental toxicants that interfere Shh pathway. Conditioned medium-stimulated mode was used to screen for chemicals inhibiting Shh signaling. The cytotoxicity of the compounds was tested in parallel by measuring the cell viability using CellTiter-Fluor assay system (Promega, Madison, WI) in the same wells.
Tox21 Assay Protocol Summary:
3T3 Gli1-Luc cells were dispensed at 2,000 per well in 5uL of culture medium into white solid bottom 1536-well plates (Greiner Bio-One, Monroe, NC) using a Multidrop Combi (Thermo Scientific, Waltham, MA) dispenser. The assay plates were incubated at 37 C and 5% CO2 for 4hr, and then 23nL of compounds dissolved in DMSO and positive control were transferred using a Pintool station (Wako, San Diego, CA). The compound transfer was followed by the addition of 1ul conditioned medium or assay buffer using two separate tips of Flying Reagent Dispenser (FRD, Aurora Discovery, San Diego, CA). The assay plates were incubated at 37C and 5% CO2 for 24hr. For viability read, after 23hr of compound treatment, 1uL of CellTiter-Fluor reagent (Promega Corporation, Madison, WI) was added to each well of the assay plates using Flying Reagent Dispenser (FRD, Aurora Discovery, San Diego, CA) and incubated the assay plates at 37C for 1hr. The fluorescence signal was quantified using a ViewLux plate reader (Perkin Elmer, Shelton, CT).
% is scaled to controls: 0 for no effect and ±100 for the full control effect; potency is read from the fitted curve at half-maximal effect.

Row | SMILES | viability change, negative = cytotoxic | Potency
1 | O=C(O)c1cccc(N(Cc2cccnc2)c2ccc(OC(F)F)c(OC(F)F)c2)c1 | -24.7% (inactive) | 
2 | CC(=O)OCCc1ccccc1 | 3.17% (inactive) | 
3 | CC1(C)CCC(C)(C)c2cc(NC(=O)c3ccc(C(=O)O)cc3)ccc21 | -18.8% [at 42.5 µM] (inactive) | 
4 | O=C(NS(=O)(=O)/C=C/c1cccs1)c1ccc(F)cc1Br | -0.0574% (inactive) | 
5 | Cc1ccc(C)o1 | -4.71% (inactive) | 
6 | CCN(CC)CCc1nc(-c2ccccc2)no1 | -0.0186% [at 42.5 µM] (inactive) | 
7 | NCCCOCCOCCOCCCN | -16.4% (inactive) | 
8 | C=C(C)C(=O)OC(C)C | -5.02% (inactive) | 
9 | CCCCOC(O)CC (stereo not given) | 1.06% (inactive) | 
10 | O=C(O)/C=C/c1cnc[nH]1 | 0.0756% (inactive) | 
11 | C=CC[N+]1([C@H]2C[C@H]3[C@@H]4CC[C@H]5C[C@H](OC(C)=O)[C@@H](N6CCCCC6)C[C@]5(C)[C@H]4CC[C@]3(C)[C@H]2OC(=O)CC)CCCCC1 | 0.228% [at 42.5 µM] (inactive) | 
12 | Cl/C(=C\n1cncn1)c1ccc(Cl)cc1Cl | 3.64% [at 42.5 µM] (inactive) | 
13 | Cc1ccc2c(ccc3ccccc32)c1 | -3.91% (inactive) | 
14 | CC(C)(C)C1CCCCC1O (stereo not given) | 6.7% (inactive) | 
15 | CCOC(=O)C1=C(C)NC(C)=C(C(=O)OC)C1c1cccc([N+](=O)[O-])c1 (stereo not given) | -21% [at 42.5 µM] (inactive) | 
16 | CCN(CC)C(C)CN1c2ccccc2Sc2ccccc21 (stereo not given) | -0.359% [at 42.5 µM] (inactive) | 
17 | Cc1cc(C)c(S(=O)(=O)O)cc1N=Nc1cc(S(=O)(=O)O)c2ccccc2c1O |  | 30.6 µM (active)
18 | Cn1c(NCCN(CCO)CCCc2ccc([N+](=O)[O-])cc2)cc(=O)n(C)c1=O | 1.72% [at 42.5 µM] (inactive) | 
19 | Cc1nc2ccccc2n1Cc1ccc(Cl)cc1 | 4.32% [at 42.5 µM] (inactive) | 
20 | CCN1CCC[C@H]1CNC(=O)c1c(OC)ccc(Br)c1OC | -1.19% [at 42.5 µM] (inactive) | 

Row | SMILES | viability change, negative = cytotoxic | Potency
21 | CN1CCC(OC(c2ccccc2)c2ccccc2)CC1 | -12.9% [at 42.5 µM] (inactive) | 
22 | CN(C)C/C=C(/c1ccc(Br)cc1)c1cccnc1 | -12.7% [at 42.5 µM] (inactive) | 
23 | CCOc1cc(OCC)c(C(=O)CCC(=O)O)cc1OCC | -1.36% [at 42.5 µM] (inactive) | 
24 | C#CCOC(=O)[C@@H](C)Oc1ccc(Oc2ncc(Cl)cc2F)cc1 | 0.92% (inactive) | 
25 | CCCCOCCOCCOCCOCCO | 0.0976% (inactive) | 
26 | OCCC1CCCCN1 (stereo not given) | -0.932% (inactive) | 
27 | Cc1ccccn1 | -14.1% (inactive) | 
28 | O=C(O)COC(=O)Cc1ccccc1Nc1c(Cl)cccc1Cl | 0.0751% [at 42.5 µM] (inactive) | 
29 | CCOc1ccc2[nH]cc(C(=O)NCc3ccccc3)c(=O)c2n1 | -0.921% (inactive) | 
30 | O=S1(=O)c2cccc3cccc(c23)N1CCCN1CCN(c2ccc(F)cc2)CC1 | 4.28% [at 42.5 µM] (inactive) | 
31 | O=C(O)[C@@H]1[C@H]2C[C@H]3c4[nH]c5ccccc5c4CCN3C[C@@H]2CC[C@@H]1O | -0.818% [at 42.5 µM] (inactive) | 
32 | Cc1ccc(C(=O)C(C)CN2CCCCC2)cc1 (stereo not given) | -4.02% [at 42.5 µM] (inactive) | 
33 | CCCCC(CC)COCCCN (stereo not given) | 21.1% (inactive) | 
34 | NCc1ccccc1 | 2.4% (inactive) | 
35 | Nc1cnn([C@@H]2O[C@H](CO)[C@@H](O)[C@H]2O)c(=O)n1 | 3.46% (inactive) | 
36 | CCCCCCCC/C=C\CCCCCCCC(N)=O | -2.4% (inactive) | 
37 | CCN(CCO)CCCC(C)Nc1ccnc2cc(Cl)ccc12 (stereo not given) | 1.32% [at 8.39 µM] (inactive) | 
38 | C=Cc1c(C)c2cc3[nH]c(cc4nc(cc5nc(cc1[nH]2)C(C)=C5CCC(=O)O)C(CCC(=O)O)=C4C)c(C)c3C=C |  | 23.7 µM (active)
39 | Cc1c(Cn2ccnc2)c2ccccc2n1CCC(=O)O | 3.43% [at 42.5 µM] (inactive) | 
40 | COCCCCCCCCOCCC[Si](C)(O[Si](C)(C)C)O[Si](C)(C)C | 11.3% (inactive) | 

Reference: PubChem BioAssay (Tox21)
